Assay outcomes: PubChem, National Center for Advancing Translational Sciences (NCATS)
In the library only some 14% were active in any assay of this set; here they are far more common.
Pf growth 48h – inhibits P. falciparum growth in the first generation, 48 h; P. falciparum luciferase growth in erythrocytes, 48 h; Potency, µM (top dose mostly 28.7 µM), for inactives: at the highest dose activity change, negative = inhibition, actives largely listed as inhibitors; 310,000 compounds, 5.9% hits; AID 504832; further: potency means the concentration at half of the fitted maximal effect
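In quantitative HTS format, infected erythrocytes bearing luciferase-reporter parasites were treated for a single generation at 37 C. Luminescence after adding detection reagent served as the growth measure.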
Sm TGR inh – blocks Schistosoma mansoni thioredoxin glutathione reductase; Potency, µM (series often up to 114 µM), for the others: at the highest dose activity change, negative = inhibition, most hits filed as inhibitors; AID 485364; purified TGR, DTNB reduction, TNB absorbance 405 nm; 360,000 compounds, 3% hits; further: potency means the concentration at half of the fitted maximal effect; nearly all actives have a fitted effect of over 60% in size
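First, TGR (20 nM dispensed) and NADPH were mixed with compound. Second, a 15 min room-temperature incubation followed. Third, further NADPH and then DTNB were added to start the reaction. Finally, TNB absorbance was monitored kinetically.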
Pf growth 96h – P. falciparum growth inhibition at 96 hours; P. falciparum luciferase reporter growth, 96 h; Potency, µM (series often up to 28.7 µM), without a hit: top-dose activity change, negative = inhibition, actives largely listed as inhibitors; 320,000 compounds, 6.9% hits; further: potency means the concentration at half of the fitted maximal effect
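P. falciparum expressing integrated firefly luciferase, in erythrocytes at 2% hematocrit, 0.05% parasitemia, incubated with compounds 96 h at 37 C, 5% CO2. Growth inhibition read as loss of luminescence; two-generation exposure targets delayed-death apicoplast inhibitors.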
HCMV inh – inhibitors of human cytomegalovirus. HFF cells, HCMV-luciferase reporter, 72 h; hits give low values. activity change, negative = inhibition, % at 57.5 µM. 410,000 compounds, 4.5% hits; in the data active means activity change below about -60%; inconclusive means no clear call, values can overlap the other calls; inactive means above about -39%
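Two compound doses tested in HFFs infected with HCMV-luciferase, MOI 1 PFU/cell, 72 h at 37C. Lysate luminescence read with OneGlo; data normalized against buffer-only and 10uM Salinomycin inhibitor controls.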
Giardia FBPA inh – inhibitors of Giardia lamblia fructose-1,6-bisphosphate aldolase; purified Giardia FBPA; Potency, µM (top dose mostly 59.6 µM), inactives show at the top dose activity, negative = inhibition, usual class: inhibitors; 290,000 compounds, 0.71% hits; further: potency means the concentration at half of the fitted maximal effect; nearly all actives have a fitted effect of over 55% in size
Target sequence (A8B2U2 whole entry, looked up): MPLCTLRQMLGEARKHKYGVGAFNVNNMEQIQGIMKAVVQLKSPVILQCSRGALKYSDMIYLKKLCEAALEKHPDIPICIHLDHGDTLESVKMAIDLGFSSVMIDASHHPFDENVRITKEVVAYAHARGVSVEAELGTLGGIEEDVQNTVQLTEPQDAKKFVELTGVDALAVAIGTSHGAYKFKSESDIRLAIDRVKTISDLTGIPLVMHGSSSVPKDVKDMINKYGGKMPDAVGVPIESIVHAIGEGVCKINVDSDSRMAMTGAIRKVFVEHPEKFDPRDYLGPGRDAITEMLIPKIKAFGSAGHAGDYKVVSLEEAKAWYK
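Giardia FBPA (40 nM reagent) was preincubated 10 min at RT with compound (up to 57.5 uM final), then substrate plus GAPDH/TPI/NAD/arsenate coupling system with diaphorase/resazurin was added; resorufin fluorescence (525/598 nm) was read after 20 min.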
An asterisk follows results filed as active; ? = inconclusive; . = no result shown. Unless noted, the call rests on the fitted dose curve; in most records, active means well fitted curve in the direction sought with a large enough effect; inconclusive means small, poorly fitted or top-dose-only effect, or another doubt; inactive means no such curve, though single readings can be large; an effect the other way counts as inactive or inconclusive. On the % scale 0 is the no-effect control and ±100 the full control effect.

SMILES | Pf growth 48h | Sm TGR inh | Pf growth 96h | HCMV inh | Giardia FBPA inh
COc1ccc(/C=C/C(=O)OCn2c(SC)nnc(C)c2=O)cc1OC | 6% | 28µM* | -28% | 0 | 6%
COc1ccccc1NS(=O)(=O)c1cc(NC(=O)c2ccncc2)ccc1N1CCCC1 | ? | -3% | ? | -36 | -29%
O=C(NC(=S)Nn1cnnc1)c1cccc(Br)c1 | 14% | -21% | 10% | 9 | ?
C[C@H]1CC2[C@@H]3CCC4=CC(=O)C=C[C@]4(C)[C@@]3(F)[C@@H](O)C[C@]2(C)[C@@]1(O)C(=O)CO (some centres undefined) | . | . | . | . | -2%
CCc1cccc(NC(=O)CCCn2c(=O)[nH]c3ccsc3c2=O)c1 | -7% | -8% | 2.9µM* | -7 | 2%
CC(NC(=O)CSc1ncn[nH]1)c1ccc(Cl)cc1Cl (centres undefined) | -4% | -23% | -2% | -61* | -8%
CSc1ccccc1NC(=O)c1cccc(S(=O)(=O)N2CCN(C)CC2)c1 | 29% | -3% | ? | 51 | .
CC1CN(S(=O)(=O)c2cccc(C(=O)N(Cc3nnc(-c4ccccc4Cl)o3)C3CC3)c2)CC(C)O1 (centres undefined) | ? | -1% | 12µM* | -19 | .
CN(C)C(=O)C[C@H]1C[C@@H]2c3cc(NC(=O)NC4CCCC4)ccc3O[C@@H]2[C@@H](CO)O1 | . | . | . | -15 | .
Cc1ccc(OCCn2c(NC(=O)c3ccco3)nc3ccccc32)cc1 | 2.9µM* | 7% | ? | 3 | ?
O=C(Nc1ccccc1)Nc1nnc(CSCc2ccccc2Cl)s1 | 2% | 0% | ? | ? | 1%
CCCCn1c(N)c(S(=O)(=O)c2ccc(C)cc2)c2nc3ccccc3nc21 | ? | -12% | 12µM* | . | -11%
CCCN(C(=O)CCSc1ccc(F)cc1)c1c(N)n(Cc2ccccc2)c(=O)[nH]c1=O | 12µM* | 8% | 4.7µM* | 23 | .
Cc1nn(-c2ccccc2)c2sc(C(=O)N3CCCCC3)cc12 | 46% | 0% | 2% | . | 7%
O=C(CN(Cc1ccc2c(c1)OCO2)C(=O)CNC(=O)c1ccco1)NC1CCCCC1 | 8% | 9% | 7.4µM* | 7 | 4%
CCOC(=O)C1CCN(C(=O)c2cc(C(C)(C)C)nn2Cc2ccccc2)CC1 | 1.2µM* | 8% | 1.2µM* | 1 | -3%
Cc1cc(=O)[nH]c(N2CCCNCC2)n1 | 12µM* | -14% | -32% | . | -17%
COc1ccc(CCNC(=O)CCc2c(C)nc3nc(C)nn3c2C)cc1OC | . | -1% | . | 2 | .
Cc1ccc(N2C(=O)C(Cl)=C(Nc3c(C)n(C)n(-c4ccccc4)c3=O)C2=O)cc1 | ? | 8.9µM* | ? | -14 | 4%
NC(=O)c1ccc(NC(=O)CCN=C2NS(=O)(=O)c3ccccc32)cc1 | -13% | 0% | ? | -22 | .
CCN(c1ccccc1)S(=O)(=O)c1cc(NC(=O)Nc2ccccc2C#N)ccc1Cl | ? | -10% | ? | -68* | 1%
CC1CCC(NC(=O)c2cccc(S(=O)(=O)N3CCN(c4ccccc4)CC3)c2)CC1 (centres undefined) | ? | 0% | 9% | -23 | .
Cc1ccc(CCNC(=O)C(NS(=O)(=O)c2ccc3c(c2)oc(=O)n3C)C(C)C)cc1 (centres undefined) | . | 2% | . | 2 | .
CC1=C(C(=O)OC2CCCC2)C(c2cccc(Cl)c2Cl)CC(=O)N1 (centres undefined) | . | 2% | . | -75* | .
O=C(NCc1ccncn1)[C@H]1[C@H](CO)[C@H]2Cn3c(cccc3=O)[C@@H]1N2CC1CC1 | . | . | . | 1 | .
SMILES | Pf growth 48h | Sm TGR inh | Pf growth 96h | HCMV inh | Giardia FBPA inh
CCC(=O)N1CC(=O)N2[C@H](C1)[C@@H](c1ccc(Br)cc1)[C@@H]2CO | . | . | . | 18 | .
Cc1ccc(Cn2c(=N)c(C(=O)NC3CCCCC3)cc3c(=O)n4ccccc4nc32)cc1 | 4.1µM* | -16% | 2.9µM* | -11 | .
CC1CCN(C(=O)C2CCCN2S(=O)(=O)c2ccc(Cl)cc2)CC1 (centres undefined) | -5% | -7% | ? | ? | .
COc1ccc(CCNS(=O)(=O)c2cc(-c3onc(C)c3C)ccc2OC)cc1OC | . | 2% | . | -11 | .
C[C@@]12C(=O)N(Cc3ccccc3)CC(=O)N1[C@H]1c3ccccc3OC[C@@H]1[C@@H]2c1ccccc1 | ? | 4% | ? | 69 | .
O=S(=O)(c1cccc2cccnc12)N1CCc2ccccc21 | -17% | 0% | ? | -63* | -13%
CCc1ccc(/C=C2\SC(=S)N(CCCC(=O)NC3=NCCS3)C2=O)cc1 | . | . | . | -74* | .
CCOC(=O)c1cnc2ccc(C)cc2c1NCCc1ccc(OC)c(OC)c1 | . | 5% | . | 21 | .
CCn1cc(C(=O)NCc2ccc3c(c2)OCO3)c(=O)c2cc(S(=O)(=O)N(C)C)ccc21 | 12µM* | 10% | ? | 17 | 0%
CCOC(=O)c1sc(N(Cc2ccccc2)C(=O)CCl)nc1C | ? | 25µM* | -17% | -25 | .
COc1ccc(Cl)cc1NS(=O)(=O)c1cccc(C(=O)NCC(c2ccco2)N(C)C)c1 (centres undefined) | 54% | 13µM* | 7% | 35 | .
CC1(C)CC(=O)C(N=Nc2ccc(Br)cc2)=C(O)C1 | 14% | -3% | 7% | -60* | -3%
CC1(OC(=O)CCc2ccccc2)C(=O)C=C2C=C(C3CC3)OC=C2C1=O (centres undefined) | . | . | . | . | -10%
O=c1c2sccc2nc(SCc2ccc([N+](=O)[O-])cc2)n1Cc1ccccn1 | 5% | -1% | -16% | -26 | -2%
O=S(=O)(Nc1ccccc1)c1cccc2nsnc12 | 5% | 3% | 8.3µM* | 22 | 3%
O=C(NCCCN1CCCC1=O)Nc1ccc([N+](=O)[O-])cc1 | -23% | 8% | ? | -12 | -2%
COc1cccc(Nc2nc(Nc3ccc(Cl)c(C(=O)O)c3)nc(C)c2[N+](=O)[O-])c1 | 6% | -11% | 79% | 0 | .
COC(=O)c1ccc(NC(=O)CSc2nnc(COc3ccc4c(c3)CCCC4)o2)cc1 | -7% | 1% | 1.9µM* | 7 | 1%
CC(=O)Nc1cccc(NC(=O)CS(=O)(=O)c2cn(CC(=O)N(C(C)C)C(C)C)c3ccccc23)c1 | ? | -16% | 12µM* | 32 | .
Cc1ccccc1NC(=O)Cn1c(=O)oc2cc(Br)ccc21 | . | 8% | . | -16 | .
CCCCNC(=O)c1nc2ccccc2nc1-c1ccc(F)c(F)c1 | . | . | . | 53 | .
Cc1ccc(C)c(-c2cc(C(=O)N/N=C/c3cccnc3)c3ccccc3n2)c1 | ? | 0% | 4.7µM* | ? | .
Cc1cccc(NC(=O)CSc2ccc(-c3ccco3)nn2)c1C | -5% | 2% | ? | -14 | -2%
CCn1c(COc2ccccc2)nnc1SCC(=O)CC(=O)Nc1ccccc1OC | 13µM* | 27% | 7.4µM* | 13 | 0%
c1ccc(C[n+]2ccc3ccccc3c2)cc1 | . | . | . | -25 | .
O=C(CSc1nc2ccccc2c(=O)[nH]1)Nc1ccccc1C(F)(F)F | 13% | 7% | ? | -22 | .
Cc1sc(/C=C2\C(=O)ON=C2c2ccccc2)cc1Br | 9% | -8% | -25% | . | 11%
